Results reported in PubChem BioAssay (Tox21).
Records with an inconclusive call do not appear. Activity calls are given as the source filed them. Unless noted, calls come from the whole dose curve; as a rule, active = well fitted curve in the direction sought with a large enough effect in the repeat runs; inconclusive = weak or mixed curves; inactive = no such curve, though single readings can be large; an effect the other way counts as inactive or inconclusive.

Columns and labels:
[1] = qHTS assay to identify small molecule agonists of the NFkB signaling pathway (AID 1159509; active = well fitted curve in the direction sought with a large enough effect in the signal ratio in the repeat runs, not every such curve was filed as active; the % refers to the signal ratio); details: NFkB-bla ME-180 cells, beta-lactamase FRET ratio, 5 h; series mostly up to 61 µM
Method in brief: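 Agonist activity was read as beta-lactamase-driven FRET change (460 and 530 nm emission, 405 nm excitation) following 1.5 hr substrate loading at room temperature. Beforehand, ME-180 NFkB-bla reporter cells were treated with compounds for 5 hr at 37 C.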

[2] = qHTS assay to identify small molecule agonists of the NFkB signaling pathway - cell viability counter screen (AID 1159515; calls by dose curve; note: nearly all actives have a fitted effect of over 55% in size); details: NFkB-bla ME-180 viability, CellTiter-Glo luminescence, 5 h; series mostly up to 61 µM
Method in brief: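 Plate 2,000 NFkB-bla ME-180 cells/well; incubate overnight. Add compounds, 5 hr at 37 C. Add FRET substrate, 1.5 hr RT. Add CellTiter-Glo, 30 min RT; read luminescence.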

[3] = qHTS assay to identify small molecule agonists of the endoplasmic reticulum stress response signaling pathway (AID 1159516; active = well fitted activation curve with a large enough effect in the signal ratio in the repeat runs, not every such curve was filed as active; the % refers to the signal ratio); details: ESRE-bla HeLa, ER stress beta-lactamase reporter, 5 h; series mostly up to 61 µM
Method in brief: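 Beta-lactamase expression from the ER stress response element in HeLa reporter cells is quantified with the LiveBLAzer B/G FRET substrate, read at 405 nm excitation after 2 hr at room temperature, following 5 hr compound treatment at 37 C.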

[4] = qHTS assay to identify small molecule agonists of the endoplasmic reticulum stress response signaling pathway - cell viability counter screen (AID 1159517; calls by dose curve; note: nearly all actives have a fitted effect of over 50% in size); details: ESRE-bla HeLa viability, CellTiter-Glo luminescence, 5 h; series mostly up to 61 µM
Method in brief: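 Cpd-treated ESRE-bla HeLa (5 hr, 37 C) → LiveBLAzer 2 hr RT → CellTiter-Glo 30 min RT → luminescence.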

[5] = qHTS assay to identify small molecule antagonists of the retinoid-related orphan receptor gamma (ROR-gamma) signaling pathway - cell viability counter screen (AID 1159520); details: Tet-on RORgamma CHO cells viability, ATP luminescence, 16 h; series mostly up to 92.4 µM; note: nearly all actives have a fitted effect of over 50% in size
Method in brief: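 Tet-on ROR gamma CHO cells (1,000/well) were plated 4 hr, given compounds in DMSO for 2 hr at 37 C, then induced with 1 uM final doxycycline for 16 hr. Viability was read as ATP by CellTiter-Glo luminescence after 30 min.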

[6] = biological target: Nuclear receptor ROR-gamma (Homo sapiens) (UniProt P51449); assay: qHTS assay to identify small molecule antagonists of the retinoid-related orphan receptor gamma (ROR-gamma) signaling pathway (AID 1159521;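 note: CHO cells with doxycycline inducible ROR-gamma driving an RORE luciferase reporter; top concentration of the series differs between compounds; nearly all actives have a fitted effect of over 50% in size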); details: Tet-on RORgamma CHO cells, RORE-luciferase, 16 h; series mostly up to 92.4 µM
Method in brief: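 Readout: ONE-Glo luciferase luminescence, 30 min at room temperature. System: Tet-on RORγ CHO, RORE-LUC. Sequence: compound 2 h, doxycycline 1 uM final, 16 h at 37 C.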

[7] = qHTS assay to identify small molecule agonists of the AP-1 signaling pathway - cell viability counter screen (AID 1159525; calls by dose curve; note: nearly all actives have a fitted effect of over 55% in size); details: ME-180 AP-1-bla cells viability, ATP luminescence, 5 h; series mostly up to 76.8 µM
Method in brief: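 Each titration point was normalised to DMSO and tetra n-octyl ammonium bromide controls. The read was Cell Titer Glo luminescence after 30 min at RT, following 5 h compound exposure of ME-180 AP-1-bla cells at 37 °C.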

[8] = qHTS assay to identify small molecule agonists of the AP-1 signaling pathway (AID 1159526; calls by dose curve); details: ME-180 (cervical carcinoma) AP-1-bla reporter, beta-lactamase FRET ratio, 5 h; series mostly up to 76.8 µM
[9] = biological target: Retinoic acid receptor RXR-alpha (Homo sapiens) (UniProt P19793); assay: qHTS assay to identify small molecule agonists of the RXR signaling pathway (AID 1159527; calls by dose curve; note: nearly all actives have a fitted effect of over 35% in size); details: HEK293T RXRa-UAS-bla, beta-lactamase ratio, 16 h; series mostly up to 76.8 µM
Sequence of Retinoic acid receptor RXR-alpha (Homo sapiens) (P19793 whole entry, looked up): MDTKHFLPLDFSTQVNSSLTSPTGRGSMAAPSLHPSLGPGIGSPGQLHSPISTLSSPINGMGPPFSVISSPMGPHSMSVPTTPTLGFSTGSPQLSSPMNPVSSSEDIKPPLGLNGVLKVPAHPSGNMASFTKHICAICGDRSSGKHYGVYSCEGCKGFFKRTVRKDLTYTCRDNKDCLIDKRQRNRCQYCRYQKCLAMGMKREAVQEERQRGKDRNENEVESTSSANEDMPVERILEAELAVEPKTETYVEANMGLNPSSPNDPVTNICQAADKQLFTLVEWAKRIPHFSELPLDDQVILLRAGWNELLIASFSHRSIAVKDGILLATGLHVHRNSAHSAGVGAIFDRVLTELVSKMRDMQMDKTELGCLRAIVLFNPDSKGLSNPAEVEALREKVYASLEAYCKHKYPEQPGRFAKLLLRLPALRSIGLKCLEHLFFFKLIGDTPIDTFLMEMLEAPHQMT
Method in brief: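 Reporter activation is measured as beta-lactamase activity via FRET substrate cleavage (emission 460/530 nm) in HEK 293T cells expressing an RXR-alpha-driven bla construct, following 16 hr compound exposure at 37 C.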

[10] = qHTS assay to identify small molecule agonists of the RXR signaling pathway - cell viability counter screen (AID 1159529); details: RXR-alpha-bla HEK293T viability, CellTiter-Glo, 16 h; series mostly up to 76.8 µM; note: nearly all actives have a fitted effect of over 50% in size
Method in brief: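 Tox21 10K compounds were tested for cytotoxicity against GeneBLAzer RXR-alpha HEK 293T cells grown in 2% charcoal-stripped FBS. Exposure lasted 16 hr at 37 C, 5% CO2; viability read by CellTiter-Glo luminescence.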

[11] = qHTS assay to identify small molecule antagonists of the retinoid acid receptor (RAR) signaling pathway - cell viability counter screen (AID 1159551); details: C3RL4 cells viability, ATP luminescence (CellTiter-Glo), 6 h; series mostly up to 92.4 µM; note: nearly all actives have a fitted effect of over 35% in size
Method in brief: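 Viability of C3RL4 cells is quantified from ATP by luminescence after 6 h treatment at 37 C with compounds and 1 uM retinol.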

[12] = qHTS assay to identify small molecule antagonists of the retinoic acid receptor (RAR) signaling pathway (AID 1159552; note: nearly all actives have a fitted effect of over 50% in size); details: C3RL4 RARE luciferase reporter, retinol-stimulated, 6 h; series mostly up to 92.4 µM
Method in brief: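 Overnight-plated C3RL4 reporter cells get compound, then retinol to 1 uM final; plates sit 6 hr at 37 C, 5% CO2. A luciferase reagent is added and light output recorded after 30 min at room temperature.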

[13] = qHTS assay to identify small molecule agonists of the retinoic acid receptor (RAR) signaling pathway (AID 1159553); details: C3RL4 RARE luciferase reporter, agonist, 6 h; series mostly up to 73.3 µM
Method in brief: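 Compounds dissolved in DMSO were pinned onto C3RL4 cells seeded the previous day, and plates were held 6 hr at 37 C. RARE-driven luciferase output was then read by luminescence.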

[14] = qHTS assay to identify small molecule antagonists of the estrogen related receptor (ERR) signaling pathway from Tox21 library - cell viability counter screen (AID 1224834); details: ERR reporter cells viability, CellTiter-Fluor, 17.5 h; series mostly up to 92.4 µM; note: nearly all actives have a fitted effect of over 30% in size
Method in brief: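 In this quantitative HTS format, ERR cells receive compounds in DMSO and are incubated for 17.5 h at 37 C. Live-cell protease activity is then detected with CellTiter-Fluor.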

[15] = biological target: Luciferin 4-monooxygenase (Photinus pyralis) (UniProt P08659); assay: qHTS assay to identify small molecule inhibitors of firefly luciferase (AID 1224835); note: nearly all actives have a fitted effect of over 25% in size; details: purified P. pyralis luciferase, luminescence inhibition; series mostly up to 115 µM
Sequence of Luciferin 4-monooxygenase (Photinus pyralis) (P08659 whole entry, looked up): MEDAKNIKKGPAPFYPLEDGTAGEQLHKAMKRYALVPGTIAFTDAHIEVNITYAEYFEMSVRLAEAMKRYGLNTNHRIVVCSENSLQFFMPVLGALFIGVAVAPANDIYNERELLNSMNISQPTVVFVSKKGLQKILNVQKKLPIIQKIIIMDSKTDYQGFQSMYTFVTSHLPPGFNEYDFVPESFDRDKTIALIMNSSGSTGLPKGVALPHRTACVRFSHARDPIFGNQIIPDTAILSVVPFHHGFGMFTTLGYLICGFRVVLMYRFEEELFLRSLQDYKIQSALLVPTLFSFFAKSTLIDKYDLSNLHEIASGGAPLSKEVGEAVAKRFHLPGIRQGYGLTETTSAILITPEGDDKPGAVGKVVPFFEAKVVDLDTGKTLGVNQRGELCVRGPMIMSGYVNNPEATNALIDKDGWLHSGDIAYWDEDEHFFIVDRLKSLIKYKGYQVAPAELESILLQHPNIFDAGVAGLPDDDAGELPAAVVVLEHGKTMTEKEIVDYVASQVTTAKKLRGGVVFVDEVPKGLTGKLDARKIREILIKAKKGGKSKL
Method in brief: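 Quantitative HTS format; KM concentrations of both substrates. Purified P. pyralis FLuc activity quantified from luminescence images.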

[16] = qHTS assay to identify small molecule antagonists of the constitutive androstane receptor (CAR) signaling pathway - cell viability counter screen (AID 1224837); details: HepG2-CYP2B6-hCAR viability, CellTiter-Fluor, 23 h, co-treated with 50 nM CITCO; series mostly up to 92.4 µM; note: nearly all actives have a fitted effect of over 45% in size
Method in brief: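 In quantitative HTS format, compounds at 15 concentrations were applied to HepG2 cells double-transfected with hCAR and CYP2B6-2.2kb under 50 nM CITCO stimulation; live-cell protease activity was read after 23 hr via CellTiter-Fluor.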

[17] = biological target: Nuclear receptor subfamily 1 group I member 3 (Homo sapiens) (UniProt Q14994); assay: qHTS assay to identify small molecule antagonists of the constitutive androstane receptor (CAR) signaling pathway (AID 1224838); details: HepG2-CYP2B6-hCAR luciferase, CITCO-stimulated, 24 h; series mostly up to 92.4 µM; note: nearly all actives have a fitted effect of over 40% in size
Sequence of Nuclear receptor subfamily 1 group I member 3 (Homo sapiens) (Q14994 whole entry, looked up): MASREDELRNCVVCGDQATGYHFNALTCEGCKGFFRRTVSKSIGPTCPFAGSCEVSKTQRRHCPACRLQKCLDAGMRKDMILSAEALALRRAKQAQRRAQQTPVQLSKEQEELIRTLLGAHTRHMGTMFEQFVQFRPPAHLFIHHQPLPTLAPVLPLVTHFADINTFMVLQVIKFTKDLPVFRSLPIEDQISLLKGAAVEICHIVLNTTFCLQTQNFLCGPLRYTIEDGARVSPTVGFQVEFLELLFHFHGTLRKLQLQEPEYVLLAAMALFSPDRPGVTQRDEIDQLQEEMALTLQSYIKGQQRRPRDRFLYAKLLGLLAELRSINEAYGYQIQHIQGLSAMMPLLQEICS
Method in brief: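 CITCO-stimulated (50 nM final) HepG2 cells stably transfected with hCAR and CYP2B6-2.2kb luciferase were exposed to compounds at 15 concentrations for 24 h at 37 C/5% CO2. A luciferase reagent was added and luminescence recorded after 30 min.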

[18] = biological target: Nuclear receptor subfamily 1 group I member 3 (Homo sapiens) (UniProt Q14994); assay: qHTS assay to identify small molecule agonists of the constitutive androstane receptor (CAR) signaling pathway (AID 1224839); details: HepG2 hCAR CYP2B6-luciferase, agonist mode, 24 h; series mostly up to 92.4 µM;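 note: HepG2 cells stably carrying human CAR and a CYP2B6 luciferase reporter; nearly all actives have a fitted effect of over 15% in size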
Method in brief: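 Stable hCAR/CYP2B6-2.2kb HepG2 line in DMEM with 10% FBS; compounds (15 concentrations) and 0.75 uM PK11195 final, 24 h at 37 C/5% CO2, then ONE-Glo luminescence after 30 min.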

[19] = qHTS assay to identify small molecule antagonists of the vitamin D receptor (VDR) signaling pathway - cell viability counter screen (AID 743225); details: VDR-bla HEK293T viability, CellTiter-Glo luminescence, 16 h; series mostly up to 61 µM; note: nearly all actives have a fitted effect of over 50% in size
Method in brief: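 Cytotoxicity toward the VDR-bla HEK 293T line was scored by ATP-based CellTiter-Glo luminescence, read in the wells already used for the beta-lactamase readout after 16 h compound treatment under 3 nM 1-alpha,25-dihydroxyvitamin D3 stimulation.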

Measured: Potency

O=C(O)c1cc2ccccc2nc1C(=O)O
not listed: [19]
inactive: all other assays above

C=CCCCCCCCC
not listed: [18]
inactive: all other assays above

CCO[Si](CC)(OCC)OCC
inactive: all assays above

CCCCOCC(C)O (stereo not drawn)
inactive: all assays above

CC1(C)Cc2cccc(N)c2O1
inactive: all assays above

C=CC/C=C/C
not listed: [17] | [18]
inactive: all other assays above

C/C(CC(C)C)=N\O
not listed: [18]
inactive: all other assays above
